IMPase inh: membrane-permeable compound that blocks inositol monophosphatase. P97697. CHO-M1 cells, IP1 accumulation, HTRF TR-FRET ratio. inhibition (IP1 accumulation), % at 46.1 µM. 120,000 tested, under 10 active. AID 901; active = well fitted curve in the direction sought with a large enough effect in the signal ratio, not every such curve was filed as active; inconclusive = small, poorly fitted or top-dose-only effect, or a change in a side signal; inactive = no such curve, though single readings can be large or run the other way; the % refers to the signal ratio;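 also: cells stimulated with carbachol in lithium chloride buffer; plate controls were DMSO basal wells for no effect and reference inhibitor wells for full effect; higher means more IMPase inhibition seen as more IP1 and lower FRET ratio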
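The IP-One HTRF competitive assay in carbachol-stimulated CHO-M1 cells quantifies cellular IP1. Compounds spanned up to 46 uM final, and activity is expressed as AC50 from concentration-response fits of the ratio and donor data.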
NPSR antag: blocks cAMP signaling of the human neuropeptide S receptor; AID 1461; 220,000 compounds, 1% hits; Q6W5P4; Potency, µM (highest dose often 38.3 µM), inactives show top-dose activity change, negative = inhibition, hits mostly inhibitors; CHO-NPSR cells, cAMP TR-FRET, antagonist mode; active = well fitted curve in the direction sought with a large enough effect; inconclusive = small, poorly fitted or top-dose-only effect, or another doubt; inactive = no such curve, though single readings can be large; an effect the other way counts as inactive or inconclusive; also: potency is read from the fitted curve at half-maximal effect; nearly all actives have a fitted effect of over 50% in size
PNC inhibitor: blocks assembly of the perinucleolar compartment. PC3M PTB-GFP, PNC prevalence imaging, 16 h; stronger effect = lower value. activity change (PNC), negative = inhibition, % at 10 µM. 140,000 compounds, 3.1% hits. AID 2417;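 active = readout at or below -70, meaning at least 70% loss of cells showing the perinucleolar compartment, a nuclear body marking cancer cells; inconclusive = readout between -30 and a set limit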;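 also: plate controls were DMSO wells for no effect and camptothecin positive control wells for full effect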
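Compounds are pinned in duplicate onto adhered PC3M cells stably expressing GFP-tagged PTB and incubated 16 h at 37 C. Cells are then fixed, nuclei stained with Hoechst, and PNC-positive cells counted.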
IMPase Li cell: cell-permeable IMPase inhibitors with lithium potentiation; Potency, µM (doses to about 59.4 µM), inactives show at the highest dose activity, negative = IMPase inhibition, actives largely listed as inhibitors; 210,000 compounds, 0.35% hits; CHO-M1 cells, IP1 TR-FRET (IP-One), carbachol + lithium; active = well fitted curve in the direction sought with a large enough effect; inconclusive = small, poorly fitted or top-dose-only effect, or another doubt; inactive = no such curve, though single readings can be large; an effect the other way counts as inactive or inconclusive;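 also: IP1 builds up when IMPase is blocked and the TR-FRET signal falls; potency is read from the fitted curve at half-maximal effect; plate controls were basal vehicle for no effect and high inhibitor control for full effect; nearly all actives have a fitted effect of over 50% in size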
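Readout is a homogeneous TR-FRET IP1 immunoassay (Ex 320, Em 665 and 620), where raised cytosolic IP1 lowers signal. Cells were CHO-M1 treated 30 min at 37C with test compounds plus a little lithium; AC50 values came from Hill-equation fitting.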
HPGD inh: blocks human HPGD enzyme activity; P15428; purified HPGD, NADH fluorescence kinetic, PGE2 substrate; Potency, µM, for the others: at the highest dose activity change, negative = inhibition, hits mostly inhibitors; 150,000 compounds, 4.3% hits; also: potency is read from the fitted curve at half-maximal effect
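NADH formation kinetics: reaction with 30 uM PGE2 and 1 mM NAD+ (final), 20 nM enzyme, Tris-HCl pH 8 with Tween 20, after 15 min compound preincubation at room temperature. Fluorescence change, last versus first of five reads.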
ALDH1A1 inh: blocks purified human ALDH1A1 activity; Potency, µM (series often up to 75.3 µM), without a hit: at the top dose activity, negative = inhibition, hits mostly inhibitors; Purified ALDH1A1, NADH fluorescence, propionaldehyde substrate; 220,000 compounds, 7.3% hits; AID 1030; P00352;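 also: potency is read from the fitted curve at half-maximal effect; plate controls were no enzyme wells and a reference inhibitor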
Target sequence (P00352 whole entry, looked up): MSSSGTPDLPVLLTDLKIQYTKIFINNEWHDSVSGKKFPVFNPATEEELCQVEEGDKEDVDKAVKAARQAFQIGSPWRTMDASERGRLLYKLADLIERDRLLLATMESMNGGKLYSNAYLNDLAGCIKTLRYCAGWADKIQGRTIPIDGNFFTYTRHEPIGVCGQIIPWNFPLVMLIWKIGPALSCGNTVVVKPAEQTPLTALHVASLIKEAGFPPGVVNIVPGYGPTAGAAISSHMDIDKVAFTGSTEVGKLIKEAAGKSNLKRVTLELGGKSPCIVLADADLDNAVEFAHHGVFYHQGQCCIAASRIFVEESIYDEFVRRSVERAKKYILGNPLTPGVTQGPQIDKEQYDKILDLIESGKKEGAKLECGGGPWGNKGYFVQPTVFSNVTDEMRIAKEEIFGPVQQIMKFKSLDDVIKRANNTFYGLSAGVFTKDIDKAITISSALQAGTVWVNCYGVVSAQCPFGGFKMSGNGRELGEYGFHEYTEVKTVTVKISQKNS
Active calls of the source: *; ? = inconclusive; . = no result given; [ ] = remark or other dose. This is a sample that favours compounds with a hit; in the whole collection about 11% have one here. Unless noted, calls follow the shape of the dose curve; as a rule, active = well fitted inhibition curve with a large enough effect (not every such curve was filed as active); inconclusive = small, poorly fitted or top-dose-only effect, or another doubt; inactive = no such curve, though single readings can be large or run the other way. Unless noted, % is scaled to controls: 0 for no effect and ±100 for the full control effect.

SMILES	IMPase inh	NPSR antag	PNC inhibitor	IMPase Li cell	HPGD inh	ALDH1A1 inh
CCOC(=O)SC1=N/C(=C\c2ccc(N(C)C)cc2)C(=O)S1	11	-10%[46.1 µM]	40	7%	-22%	5µM*
CC1(C)C2CCC1(CS(=O)(=O)NC1CCCC1)C(=O)C2 (configuration not stated)	.	12%	.	0%	.	1%
O=C(Nc1sc2c(c1C(=O)Nc1ccccc1)CCC2)c1ccc(Br)cc1	-4	.	.	.	.	.
Cc1ccccc1NC(=O)CC1C(=O)NCCN1C(=O)c1cccc(Cl)c1 (configuration not stated)	-16	.	.	.	.	.
CCn1c(=O)cc(OCC(=O)NCCCN2CCC(C)CC2)c2ccccc21	3	-4%[46.1 µM]	-21	17%[38.3 µM]	5%	3%
O=C(CSc1ncn[nH]1)Nc1ccc(Cl)c(Cl)c1	5	?	?	4%[38.3 µM]	-3%	4µM*
O=C(O)c1ccc(/C=N/N2CCN(Cc3ccc(Cl)cc3)CC2)cc1	.	-3%	.	0%	.	12%
FC(F)C(F)(F)C(F)(F)C(F)(F)c1cc(-c2ccccc2)n[nH]1	6	20%[46.1 µM]	-4	50%[38.3 µM]	16µM*	4%
S=c1nc(Cc2ccc(Cl)cc2)[nH]c2ccccc12	.	-17%	.	-9%	.	0%
NC(=S)NNc1ccnc2cc(Cl)ccc12	.	-8%	.	27%	.	1.4µM*
Cc1nc(N2CCN(C(=O)c3ccco3)CC2)c2oc3ccccc3c2n1	15	-23%[46.1 µM]	-17	26%[38.3 µM]	-19%	28µM*
O=C(CSc1ncn(-c2ccccc2)n1)Nc1ccc2c(c1)OCCO2	7	2%[7.67 µM]	-86*	0%[38.3 µM]	-12%	?
CCOC(=O)CC(NC(=O)c1ccco1)c1ccc(OC)cc1 (configuration not stated)	-2	0%[46.1 µM]	-12	0%[38.3 µM]	6%	10%
CCC(NC(=O)Nn1cnnc1)(C(F)(F)F)C(F)(F)F	17	-10%[46.1 µM]	-100*	4%	-17%	2%
O=C(c1c(F)cccc1F)N1CCN(c2ccccc2F)CC1	15	-2%[46.1 µM]	-82*	3%[38.3 µM]	-16%	-5%
Cn1c(C(=O)N2CCCCCC2)cc2c(=O)n(C)c3ccccc3c21	1	-20%[46.1 µM]	?	-12%[38.3 µM]	2.8µM*	?
Cc1ccc(-n2nc3ccc(NC(=S)NC(=O)/C=C/c4ccco4)cc3n2)cc1	.	-45%	-18	-21%	-18%	3%
CC(/C=C/c1ccco1)=N/NC(=O)Cc1cccs1	-3	-13%[46.1 µM]	17	7%[38.3 µM]	-21%	2.8µM*
COc1cccc(NC(=O)/C=C\c2ccc(Cl)cc2)c1	4	.	.	31%	-15%	?
CCCCn1c(=O)[nH]c2ccccc21	-1	1%[46.1 µM]	-1	-19%[38.3 µM]	-2%	8%
COc1ccc(CCNC(=O)/C(C#N)=C/c2cccc(OCc3ccccc3)c2)cc1OC	.	-9%	59	3%	-17%	-12%
C=CCN(CC=C)c1nc2ccccc2nc1C(C#N)C(=O)OC(C)C (configuration not stated)	1[0.0738 µM]	?	?	15%	-24%	?
CCc1ccc2c(c1)c1nc(C)sc1n2CC	12	4%[46.1 µM]	56	15%[38.3 µM]	28µM*	32µM*
COc1ccc(/C(O)=C2/C(=O)C(=O)N(CCN3CCOCC3)C2c2ccc(C)cc2)cc1 (configuration not stated)	-17	-4%[46.1 µM]	45	?	-10%	?
O=C(OCC(=O)N1CCN(C(=O)c2ccco2)CC1)c1cc(S(=O)(=O)Nc2ccc(Cl)cc2)ccc1O	.	-31%	.	0%	.	14µM*
Cc1ccccc1-n1nnnc1SC1CCOC1=O (configuration not stated)	2	-8%[46.1 µM]	-19	-6%[38.3 µM]	-12%	11µM*

Screening results: PubChem BioAssay, National Center for Advancing Translational Sciences (NCATS)
